Mdm2-MdmX inh – inhibitors of human Mdm2/MdmX interaction; O15151+Q00987; AID 485346; SaOS-2 split-luciferase Mdm2/MdmX complementation, luminescence; inhibition, % at 8 µM; hit rate 3% among 330,000;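 active = inhibition of at least 50% at 8 µM in the primary screen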
Target sequence (O15151 whole entry, looked up): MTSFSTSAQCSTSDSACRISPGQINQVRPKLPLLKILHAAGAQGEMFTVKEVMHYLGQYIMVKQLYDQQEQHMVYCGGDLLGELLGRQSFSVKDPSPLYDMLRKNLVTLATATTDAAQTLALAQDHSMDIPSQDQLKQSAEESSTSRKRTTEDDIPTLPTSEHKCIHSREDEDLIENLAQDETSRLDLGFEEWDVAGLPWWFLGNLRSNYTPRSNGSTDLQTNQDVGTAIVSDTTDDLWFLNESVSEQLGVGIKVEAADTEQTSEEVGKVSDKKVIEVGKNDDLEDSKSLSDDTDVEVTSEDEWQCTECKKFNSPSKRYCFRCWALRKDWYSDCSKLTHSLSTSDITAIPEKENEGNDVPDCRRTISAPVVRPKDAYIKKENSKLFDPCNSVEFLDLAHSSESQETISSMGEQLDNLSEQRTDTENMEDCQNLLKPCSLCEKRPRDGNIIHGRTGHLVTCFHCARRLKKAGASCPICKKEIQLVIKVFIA
Target sequence (Q00987 whole entry, looked up): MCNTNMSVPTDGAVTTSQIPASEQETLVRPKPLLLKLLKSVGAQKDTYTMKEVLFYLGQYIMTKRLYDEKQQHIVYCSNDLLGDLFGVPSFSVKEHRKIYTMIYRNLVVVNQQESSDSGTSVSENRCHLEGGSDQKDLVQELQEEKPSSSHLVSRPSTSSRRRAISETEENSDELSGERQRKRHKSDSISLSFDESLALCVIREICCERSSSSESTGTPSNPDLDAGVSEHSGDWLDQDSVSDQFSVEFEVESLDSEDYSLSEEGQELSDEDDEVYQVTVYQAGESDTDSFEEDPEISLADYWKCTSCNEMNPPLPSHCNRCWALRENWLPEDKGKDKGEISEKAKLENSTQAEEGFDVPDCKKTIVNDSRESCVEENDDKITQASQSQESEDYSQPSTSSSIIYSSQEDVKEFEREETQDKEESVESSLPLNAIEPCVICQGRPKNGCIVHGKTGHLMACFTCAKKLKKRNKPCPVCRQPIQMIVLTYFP
Jurkat NFkB inh – lowers PMA/ionomycin-induced NF-kB signal in Jurkat cells | inhibition, % at 4 µM | AID 435003 | hit rate 0.53% among 330,000 | PMA/ionomycin-induced NF-kB luciferase reporter, luminescence; in the data active = inhibition above about 50%
Gli-Sufu antag – Gli-Sufu pathway antagonism; Sufu-KO-LIGHT fibroblasts, Gli luciferase reporter luminescence; inhibition, % at 5 µM; hit rate 0.74% among 340,000; AID 588413;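 active = inhibition above about 55%, limit read from the data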;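 also: 0% = DMSO-treated cells and 100% = wells with medium but no cells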
Beta apoptosis – blocks beta cell apoptosis; INS-1E cytokine-induced death, ATP luminescence, 48 h; percent of positive-control rescue, neutral wells zero; protection from apoptosis, % (test concentration not listed); hit rate 0.8% among 300,000;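 active = Every replicate reaches about 75%, or at least half do and their mean reaches it too, limit read from the data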;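 also: 0% = cytokine-treated negative control wells and 100% = positive control rescue; higher means more ATP so stronger rescue from cytokine killing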
697 NFkB inh – inhibitors of the PMA/ionomycin-induced NF-kB reporter in 697 B cells; 697 B-cell NF-kB luciferase reporter, 16 h; inhibition, % at 4 µM; hit rate 0.33% among 330,000; AID 435022; in the data active = inhibition above about 35%
Mdm2-MdmX conf – human Mdm2/MdmX binding inhibition, confirmed; luminescent assay; shares compounds with Mdm2-MdmX inh; hit rate 55% among 10,000; inhibition, % at 8 µM; in the data active = inhibition above about 40%
FLuc counter – counter-screen for Mdm2/MdmX inhibitors: full-length luciferase; hit rate 77% among 6,200; shares compounds with Mdm2-MdmX inh; AID 504607; inhibition, % at 8 µM; SaOS-2 full-length luciferase counterscreen, luminescence;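 active = mean inhibition at 8 µM reaching about 37%, which flags the compound as non-specific, limit read from the data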;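 also: p53-null SaOS-2 cells with luciferase driven by a doxycycline-inducible promoter; compound on cells about two nights before reading with doxycycline added after day one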
* = called active by the depositor; · = no result shown. Most compounds without a hit are left out; they make up all but 4% or so of the library.

SMILES	Mdm2-MdmX inh	Jurkat NFkB inh	Gli-Sufu antag	Beta apoptosis	697 NFkB inh	Mdm2-MdmX conf	FLuc counter
COc1ccc(C2c3ccc4ccccc4c3Oc3ncn(CCN4CCOCC4)c(=N)c32)cc1OC (configuration not stated)	69*	12	5	·	2	47*	67*
CSc1nc(C(=O)N2CCCC(N3CCN(c4ccccc4C)CC3)C2)cs1 (configuration not stated)	20	-6	20	-2	12	·	·
CC(OC(=O)C1=COCCO1)C(=O)c1ccc(C(C)(C)C)cc1 (configuration not stated)	0	-7	-17	·	-6	·	·
O=C(NC1CCCCC1)c1ccc(S(=O)(=O)c2ccccc2Cl)c([N+](=O)[O-])c1	77*	17	·	-4	-11	66*	17
FC(F)(F)c1ccc(CN2C[C@@H]3C(c4ccc(C(F)(F)F)cc4)C4(c5cccnc5)CC3(C4)[C@H]2c2ccccc2)cc1 (some centres not stated)	65*	13	5	109*	11	12	·
O=C(N/N=C/c1cc([N+](=O)[O-])ccc1O)c1cccc(NC(=O)c2cccc(Cl)c2)c1	51*	18	-5	81*	-50	50*	41*
CCOC(=O)c1c(NC(=O)c2ccco2)sc2c1CCCC2	10	0	7	1	-8	·	·
Cc1ccc(NC(=O)c2ccc3c(c2)S(=O)(=O)c2ccccc2C3=O)cc1S(=O)(=O)N1CCOCC1	32	31	2	7	17	·	·
CC(=O)O[C@H]1CC(=O)OC(C)(C)C2CC(=O)[C@]3(C)C(CC[C@@](C)([C@@H](O[C@@H]4O[C@H](CO)[C@@H](O)[C@H](O)[C@H]4O)c4ccoc4)[C@@]34O[C@@H]4C(=O)O)[C@]21C (some centres not stated)	-18	13	6	-2	1	·	·
CSc1nnc(NC(=O)c2nc(S(=O)(=O)Cc3ccccc3F)ncc2Cl)s1	100*	-2	5	-43	-81	57*	52*
O=C(/C=C/c1cccnc1)c1ccc(NC(=O)c2cccc(Br)c2)cc1	8	-7	20	9	-14	·	·
CN(C)c1ccc(/C=C2\C(=N)N3C(=NC2=O)Sc2cc(S(C)(=O)=O)ccc23)cc1	89*	-12	·	·	-26	-4	·
CCOC(=O)C1C(=O)NC(c2ccccc2)=NC1c1ccc(OC)cc1 (configuration not stated)	13	-2	14	-2	-4	·	·
O=C(Nc1nnc(S(=O)(=O)Nc2ccccc2)s1)C1CCCCC1	7	-9	10	-5	3	·	·
N=c1c2c(ncn1CCCO)Oc1c(ccc3ccccc13)C2c1ccccc1 (configuration not stated)	62*	12	·	19	-15	31	·
COc1cccc(/C=C/C(=O)Nc2ccc(C(=O)Nc3cccc(S(N)(=O)=O)c3)cc2)c1OC	71*	7	4	13	14	19	·
C=C[C@@H]1c2cccc(C)c2N(S(=O)(=O)c2ccc(C)cc2)[C@H](c2ccc(OC(C)=O)cc2)C1(C#N)C#N	51*	12	4	2	16	-4	·
O=C(NC1CCCCC1)N1CCN(c2ccccc2Cl)CC1	-3	12	-26	0	-11	·	·
Cc1cccc(C(=O)N[C@H](C(=O)Nc2ccc(C)c(S(=O)(=O)N(C)C)c2)C(C)C)c1	23	21	25	3	1	·	·
COc1ccc(/C=N/NC(=O)c2cc(-c3ccc4c(c3)OCO4)n[nH]2)cc1OC	12	-1	-12	32	-15	·	·
O=C(N/N=C/c1ccccc1Br)c1cccc(S(=O)(=O)N2CCOCC2)c1	15	-3	-2	-7	2	·	·
COc1ccc(-n2nc(C(=O)NCC(=O)NCc3ccc(F)cc3)c3ccccc3c2=O)cc1OC	80*	-13	-7	6	13	9	·
O=C(Nc1ccc2c(c1)OCO2)c1ccc2c(c1)OCO2	-69	-136	-63	8	-152	·	·
CN(CC(=O)Nc1ccccc1C(F)(F)F)C(=O)CSc1nnc(N)s1	14	-9	-1	-1	0	·	·
CCOc1ccc(S(=O)(=O)N2CCN(C(=O)c3ccc(-n4cncn4)c([N+](=O)[O-])c3)CC2)cc1	14	8	7	-1	9	·	·
O=C(OCn1ncc(Br)c(Br)c1=O)c1ccc(F)cc1	99*	27	-1	100*	-37	100*	0
COc1ccc(NC(=O)c2oc3ccccc3c2NC(=O)c2ccc(OC)c(OC)c2)c(OC)c1	·	·	3	·	·	·	·
